Test results: PubChem BioAssay (NCATS)
Records with an inconclusive call do not appear. Activity calls are given as the source filed them. Calls come from the whole dose curve; as a rule, active = well fitted curve in the direction sought with a large enough effect; inconclusive = small, poorly fitted or top-dose-only effect, or another doubt; inactive = no such curve, though single readings can be large; an effect the other way counts as inactive or inconclusive.

Key:
[1] = target: Glutathione peroxidase 1 (Homo sapiens) (UniProt P07203); test: Primary qHTS Assay for Inhibitors of Recombinant Selenoprotein Glutathione Peroxidase 1 (GPX1) (AID 1845191); note: nearly all actives have a fitted effect of over 65% in size
Chain of Glutathione peroxidase 1 (Homo sapiens) (P07203 whole entry, looked up): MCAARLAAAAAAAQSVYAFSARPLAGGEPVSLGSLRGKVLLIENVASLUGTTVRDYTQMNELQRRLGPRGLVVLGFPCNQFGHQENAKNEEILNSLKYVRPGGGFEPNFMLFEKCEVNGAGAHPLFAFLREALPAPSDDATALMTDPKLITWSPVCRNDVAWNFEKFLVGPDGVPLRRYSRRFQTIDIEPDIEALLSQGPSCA
Summary of the method: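 GR-coupled assay: compounds preincubated 30 min at room temperature with GPX1, then reaction started with CHP; final 10 nM GPX1, 1 mM GSH, 0.5 mM CHP, 0.5 mM NADPH, 100 nM GR, 0.01% BSA, pH 7.5 Tris buffer. NADPH fluorescence (340/450 nm) read at 0 and 15 min.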

[2] = target: Phospholipid hydroperoxide glutathione peroxidase GPX4 (Homo sapiens) (UniProt P36969); test: Primary qHTS Assay for Inhibitors of Recombinant Selenoprotein Glutathione Peroxidase 4 (GPX4) (AID 1845192); note: nearly all actives have a fitted effect of over 65% in size
Chain of Phospholipid hydroperoxide glutathione peroxidase GPX4 (Homo sapiens) (P36969 whole entry, looked up): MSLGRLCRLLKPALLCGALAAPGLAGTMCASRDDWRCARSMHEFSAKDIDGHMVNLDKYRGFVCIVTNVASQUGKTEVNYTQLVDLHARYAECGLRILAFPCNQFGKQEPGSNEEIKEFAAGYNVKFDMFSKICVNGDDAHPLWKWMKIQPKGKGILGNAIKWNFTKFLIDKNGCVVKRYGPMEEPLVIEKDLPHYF
Summary of the method: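 GR-coupled assay: recombinant GPX4 preincubated 30 min with compound at room temperature; final 200 nM GPX4, 1 mM GSH, 0.5 mM cumene hydroperoxide, 0.5 mM NADPH, 100 nM GR, 0.01% BSA, pH 7.5 Tris. NADPH fluorescence (340/450 nm) read at 0 and 15 min.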

[3] = target: Luciferin 4-monooxygenase (Photinus pyralis) (UniProt P08659); test: Primary firefly luciferase (FLuc) qHTS assay for identification of artifact compounds. (AID 1845220); note: nearly all actives have a fitted effect of over 60% in size
Summary of the method: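 Enzymatic FLuc inhibition assay: compounds pre-exposed to luciferin/ATP (10 uM each) for 15 min, then purified P. pyralis enzyme at 10 nM added. Read-out: luminescence at 5 min.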

[4] = Primary fluorescence-based thiol-reactive (MSTI) qHTS assay for identification of artifact compounds. (AID 1845221);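 note: series mostly up to about 54 µM; thiol-reactive compounds lower the probe fluorescence signal; nearly all actives have a fitted effect of over 65% in size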
Summary of the method: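 A multi-concentration qHTS design tested compounds against 4 uM MSTI, pH 7.4 phosphate-buffered saline. Plates were protected from light for 1 h at room temperature before imaging fluorescence.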

CC1=C2C[C@H]3OC(=O)[C@H](O)[C@@]4(O)[C@@H](C)[C@@H](O)[C@H](O)C([C@@]2(C)[C@H](O)[C@@H](O)C1)[C@@]34C (some centres undefined)
inactive: Potency [1] | Potency [2] | Potency [3] | Potency [4]

CC1(C)CC2C(O)C3=C(CC(C)(O)C2C1)C(=O)OC3 (centres undefined)
inactive: Potency [1] | Potency [2] | Potency [3] | Potency [4]

CC1(C)CC[C@]2(C(=O)O)CC[C@]3(C)C(=CCC4[C@@]5(C)C[C@@H](O)[C@H](O)[C@@](C)(CO)C5[C@H](O)C[C@]43C)[C@@H]2C1 (some centres undefined)
inactive: Potency [1] | Potency [2] | Potency [3] | Potency [4]

CC(CCO)CCC1C2(C)CCCC(C)(C)C2CC[C@@]1(C)O (some centres undefined)
inactive: Potency [1] | Potency [2] | Potency [3] | Potency [4]

CC1(C)CC[C@]2(C(=O)O[C@@H]3O[C@H](CO[C@@H]4O[C@H](CO)[C@@H](O)[C@H](O)[C@H]4O)[C@@H](O)[C@H](O[C@@H]4O[C@H](CO)[C@@H](O)[C@H](O)[C@H]4O)[C@H]3O)CC[C@]3(C)C(=CCC4[C@@]5(C)CC[C@H](O[C@@H]6OC[C@@H](O)[C@H](O)[C@H]6O)[C@@](C)(C(=O)O)C5CC[C@]43C)[C@@H]2C1 (some centres undefined)
inactive: Potency [1] | Potency [2] | outcome [3] inactive [at 11.6 µM] | activity change, negative = thiol reactive [4] 183% [at 11.5 µM]

CC1(C)CCC2(C(=O)O)C(O)CC3(C)C(=CCC4C5(C)CCC(OC6OC(CO)C(O)C(O)C6OC6OC(CO)C(O)C(O)C6OC6OCC(O)(CO)C6O)C(C)(C)C5CCC43C)C2C1 (centres undefined)
inactive: Potency [1] | Potency [2] | outcome [3] inactive [at 11.6 µM] | activity change, negative = thiol reactive [4] 154% [at 11.5 µM]
